We go through 50 molecules from ChEMBL document CHEMBL3988442, “University of Dundee, Small-Polar-MMV Screening Library” (2021).

Among all 48,000 compounds or so, about 13,000 (27%) showed an effect of 50% or more. The list shows a part of the results.

The subject of this assay is Wolbachia pipientis. The assay can be described thus: Anti-Wolbachia Cell-Based Screen. Format: functional. The settings on record: 5 µM. Also noted: scale not given: in the data most compounds retested in dose-response had high values.
For `Cc1nc(-c2cccc(C(=O)O)c2)cc(C2CCCN(C(C)C)C2)n1` (stereo not given), the “Percent Effect” value was determined as 109.5%. In the case of `CS(=O)(=O)NCC1CCCN(C(=O)COCc2ccccc2)C1` (stereo not given) it was -4.256%; in that of `COCCCNC(=O)NCc1ccc(N2CCOC(C)C2)nc1` (stereo not given), -2.359%. As for `CCCn1ccc(C(=O)N2CCOC(c3nc(-c4cccs4)no3)C2)n1` (stereo not given), the figure is 4.055%.

Take `Cc1ccc(C(=O)N2C[C@@H]3CCN(c4cccnc4)C[C@@H]3C2)cn1.O=C(O)C(F)(F)F`: the “Percent Effect” value stood at 4.1%. `O=C(c1ccncc1F)N1CCCC1c1nc(-c2ccccc2)n[nH]1` (stereo not given): the “Percent Effect” value was found to be 0.33%. In the case of `Cc1sc2nc(C(F)(F)F)nc(N3CCN(C)CC3)c2c1C` it was 8.571%; in that of `Cn1c(-c2ccccc2Cl)nc2cc(C(=O)NCCS(C)(=O)=O)cnc21`, 0.8241%. In the case of `Cc1ccc(CNC2CCc3[nH]c(=O)ccc3C2)cc1C.O=C(O)C(F)(F)F` (stereo not given), the “Percent Effect” value is on record as 104.8%. As for `Cc1ccccc1NC(=O)Nc1cc(N2CCCC2)ncn1`, the figure is -4.653%; as for `CNC(=O)Cn1nc(C(C)C)c2cnn(C(C)(C)C)c2c1=O`, -6.377%.

On to `O=C1Nc2ccccc2C1C1CCN(C(=O)C2CC2)CC1` (stereo not given), for which the “Percent Effect” value is on record as -3.481%. In the case of `Cn1cccc1-c1cc(C(=O)N2CCCC2C(F)(F)F)[nH]n1` (stereo not given) it was 19.39%; in that of `CNC(=O)[C@@]12CCC3(CCN(C(C)=O)CC3)[C@@H]1CN(S(C)(=O)=O)C2`, -0.1611%; in that of `CCc1csc(CNC2CCN(Cc3ccccc3)C2)n1` (stereo not given), -41.87%. In the case of `CC(C)c1cccc(-n2cc(O)c(C(N)=O)n2)c1` it was -1.55%; in that of `CCN(CCn1cccn1)Cc1nc(-c2cccs2)oc1C`, 6.026%; in that of `CN(C)c1ncc2c(O)nc(C3CCCNC3)cc2n1` (stereo not given), 88.81%.

Regarding `O=C(c1cnccn1)N1CCc2ncnc(C3CCOC3)c2CC1` (stereo not given), the “Percent Effect” value is reported as -0.4646%. In the case of `CCCn1ncnc1C(C)NC(=O)C1CCN(CC(N)=O)CC1` (stereo not given) it was -16.66%. In the case of `CC(=O)N1CCc2c(nc(-c3ccccn3)nc2N(C)CC(O)CO)C1` (stereo not given) it was 1.269%; in that of `CCCn1nc(C)c2c1NC(=O)CC2c1ccc(CN2CCCC2)s1` (stereo not given), 1.67%; in that of `O=S1(=O)NCC2(CCN(c3ncc(F)cn3)CC2)COc2ccccc21`, -10.54%.

As for `NC(=O)CN1CC2(CCC1=O)CCN(Cc1ccccc1F)CC2`, the “Percent Effect” value turned out to be -12.52%. `COCCN1C(=O)[C@H]2CC[C@@H]1CN(C(=O)COc1ccc(F)c(Cl)c1)C2`: the “Percent Effect” value is reported as 1.148%. In the case of `CCOCC1CN(S(=O)(=O)Cc2ccccc2)Cc2nccn2C1` (stereo not given) it was 112.8%; in that of `CCc1nnc(CN(C)Cc2nc(-c3ccccc3Cl)oc2C)o1`, -2.214%; in that of `COc1ccc(OC)c(NC(=O)c2c(C)cn(C)c2CC(=O)O)c1`, 111%.

For the molecule `CNS(=O)(=O)CC1CCCN1C(=O)c1ccc(C)c(C)c1` (stereo not given), the “Percent Effect” value was 1.148%.

Turning to `CC(=O)N1CCC(c2nn(C)c(=O)n2-c2ccccc2)CC1`, the “Percent Effect” value is -1.019%.

`Cc1ccccc1C(C)NC(=O)c1ccc(=O)n(C)c1` (stereo not given): the “Percent Effect” value was 28.6%. In the case of `CCn1ncc(S(=O)(=O)N[C@@H]2CC[C@@H](n3ccnc3)[C@@H]2O)c1C`, the “Percent Effect” value is 136.9%.

For the molecule `COCCN(Cc1nc2c(cnn2C)c(=O)[nH]1)C(C)c1ccccc1` (stereo not given), the “Percent Effect” value was 98.63%. As for `O=C(O)[C@@H]1CN(Cc2ccc3nsnc3c2)C[C@H]1c1cccnc1`, the figure is -24.04%. Take `O=C(C1=CCCC1)N1C[C@H](OCc2cccnc2)[C@H]2OCCC[C@H]21`: the “Percent Effect” value is on record as -3.807%. On to `Cc1nc(CN(C)C2CCCN(c3ccccc3)C2)no1` (stereo not given), for which the “Percent Effect” value is 85.51%. As for `Cc1cccc(C)c1NC(=O)CCNC(=O)c1ccoc1`, the figure is 6.824%; as for `CC(C)NC(=O)[C@@]12CCO[C@@H]1CCN(Cc1ccco1)C2.O=C(O)C(F)(F)F`, 113.3%; as for `Cl.NCCc1cn(Cc2ccccn2)c2ccccc12`, 119.5%. With `O=C(NCC1CCOC1)c1cc(-c2cccc(Cl)c2)on1` (stereo not given), the “Percent Effect” value is recorded as 10.92%. As for `CN(C)Cc1nc(C(C)(C)NC(=O)c2ccc3ccccc3c2)no1`, the figure is -5.67%. On to `Cc1cc(=O)[nH]c(-c2cccc(CN3CCCN4CCCC4C3)c2)n1` (stereo not given), for which the “Percent Effect” value is recorded as -8.166%. As for `CN(C)Cc1nc(C(C)(C)NC(=O)c2nc3ccccc3s2)no1`, the figure is 8.405%; as for `O=C(NC1CCN(C2CC2)CC1)c1[nH]nc(C2CC2)c1Cl`, 0.5841%; as for `COc1ccc2[nH]nc(CN3CCC(C(C)N4CCCC4)CC3)c2c1` (stereo not given), -10.16%. As for `CCn1cnnc1C1CCN(C(=O)Cc2ccc(OC)c(F)c2)CC1`, the figure is -0.6685%; as for `CC(C)[C@H](NS(C)(=O)=O)C(=O)NCc1cc(-c2ccccc2)nn1C`, 107.7%; as for `CC(=O)N1CC=C(n2c(=O)[nH]c3ccccc32)CC1`, 120.7%.

Consider `O=C(O)C(c1ccc(O)cc1)N1CCC(N2CCSCC2)CC1` (stereo not given), for which the “Percent Effect” value came out at 107.3%. In the case of `Cc1nc[nH]c1CN1CCN(C(=O)c2cccs2)[C@H]2CS(=O)(=O)C[C@H]21` it was -2.944%.
